Assay [1] relates to Zika virus NS2B-NS3 protease (linked construct). Put plainly: Primary screen NINDS Rhodamine qHTS for Zika virus inhibitors (AID 1347160). Further: nearly all actives have a fitted effect of over 55% in size. Further: potency means the concentration at half of the fitted maximal effect. The method in brief: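 Purified linked NS2B-NS3 protease (NS2B hydrophilic domain joined to NS3 protease by flexible linker), 25 nM in 10 mM Tris-HCl pH 8.0, 0.01% Tween 20. Compounds titrated, 15 min preincubation at room temperature; 1.5 microM Rhodamine110 substrate, FITC fluorescence change over 15 min.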
(In qHTS, concentration-response curves come from the screen itself.)

Assay [2] in a line: OV-KATE Cancer Cell Toxicity qHTS against the NCATS CANVASS Library (AID 1347345). Further: potency means the concentration at half of the fitted maximal effect. The method in brief:
(§1)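 Following a 4 h pre-incubation of 1000 seeded cells, compounds were pinned in an 11-pnt dilution series and left for 72 h; viability then came from CellTiter-Glo.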

Assay [3] in a line: HPAF-II Cancer Cell Toxicity qHTS against the NCATS CANVASS Library (AID 1347346). Further: potency means the concentration at half of the fitted maximal effect; nearly all actives have a fitted effect of over 55% in size. In a few lines:
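Cytotoxicity in HPAF-II pancreatic cancer cells: 72 h treatment across 11 concentrations, ATP-based CellTiter-Glo luminescence endpoint.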

Assay [4] can be described thus: Panc-1005 Cancer Cell Toxicity qHTS against the NCATS CANVASS Library (AID 1347349). Further: nearly all actives have a fitted effect of over 60% in size. Further: potency means the concentration at half of the fitted maximal effect. The method in brief:
as §1

Assay [5] can be described thus: HPAF-II 24hr Apoptosis Induction qHTS against the NCATS CANVASS Library (AID 1347356). In a few lines: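 Apoptosis induction in HPAF-II pancreatic cancer cells is measured as caspase-3/7 luminescence after a 24-hour exposure to compounds.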
A short description of assay [6]: HPAF-II 12hr Apoptosis Induction qHTS against the NCATS CANVASS Library (AID 1347358). The method in brief: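 Apoptosis in HPAF-II pancreatic cancer cells is scored as caspase 3/7 luminescence following a 12-hour exposure to an 11-point compound series.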
Assay [7] in a line: HEK293 24hr Apoptosis Induction qHTS against the NCATS CANVASS Library (AID 1347359). The method in brief: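 Caspase-3/7 activation measured as luminescence from the DEVD-based Caspase-Glo reagent, 15 min at room temperature, following 24-hour compound treatment of HEK293 cells.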
A short description of assay [8]: HPAF-II 18hr Apoptosis Induction qHTS against the NCATS CANVASS Library (AID 1347360). The method in brief:
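Caspase-3/7 activation was measured with luminescent Caspase-Glo 3/7 reagent (15 min, RT) in HPAF-II cancer cells (500 cells/well). Before detection, cells had been treated for 18 h at 37 C with compounds (11 points).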

The subject of assay [9] is NAD(P)H diaphorase (Clostridium kluyveri). Put plainly: Diaphorse counterscreen qHTS: Assay Interference Panel against the NCATS CANVASS Library (AID 1347362). In a few lines:
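Counterscreen for coupling-enzyme interference: resorufin fluorescence from resazurin/NADH turnover, read after 5 min at room temperature. Compounds were tested over an 11-point series after 15 min dark preincubation with diaphorase in PBS-Tween.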
(Counterscreens check selectivity or assay interference.)

Assay [10] has as its target Luciferin 4-monooxygenase (Photinus pyralis) (UniProt P08659). Put plainly: Firefly luciferase counterscreen qHTS: Assay Interference Panel against the NCATS CANVASS Library (AID 1347363). Further: series mostly up to about 57 µM. In a few lines: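 Luminescence inhibition readout: compounds (11-point qHTS) sat 15 min at room temperature with substrate mix (0.013 mM luciferin and ATP), then firefly luciferase was added and signal read 5 min later.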

Assay [11] is described as follows: qHTS for ATAD5 Agonist screened against the NCATS CANVASS Library (AID 1347367).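 Further: luciferase reporter driven by ATAD5 which rises upon DNA damage.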 In a few lines: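 Genotoxicity via ATAD5-luciferase luminescence after 16 h compound exposure (11-point series) at 37C in HEK293T-ATAD5 cells. CellTiter-Fluor viability read precedes the luminescence read; MMS serves as positive control.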
Assay [12] in a line: qHTS for ATAD5 Antagonist screened against the NCATS CANVASS Library (AID 1347370). Further: nearly all actives have a fitted effect of over 65% in size. Further: potency means the concentration at half of the fitted maximal effect. The method in brief:
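HEK293T cells with a stably integrated ATAD5-controlled luciferase reporter were exposed to compounds (11-pt) alongside 10 uM 5-fluorouridine as ATAD5 stabilizer for 16hr at 37C. Viability was read by CellTiter-Fluor fluorescence, then ATAD5 by luminescence.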

Assay [13] in a line: J3T Cancer Cell Toxicity qHTS against the NCATS CANVASS Library (AID 1347371). Further: potency means the concentration at half of the fitted maximal effect. The method in brief:
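Viability of the J3T glioma line from dog is scored by ATP luminescence after a 72 hr incubation with natural products.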

Assay [14] has as its target Nuclear receptor subfamily 1 group I member 3 (Homo sapiens) (UniProt Q14994). Put plainly: qHTS for Constitutive Androstane Receptor (CAR) Agonist screened against the NCATS CANVASS Library (AID 1347373).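 Further: every well also contained 1.5 µM PK11195 alongside the test compound.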 The method in brief:
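CAR agonism is scored as CYP2B6-promoter luciferase induction in a double-stable transfected HepG2 line, where 1.5uM PK11195 is included in each well. Compounds were tested over a 24hr exposure.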

The nature of assay [15]: 10-beta competent E. coli microbial cell viability qHTS against the NCATS CANVASS Library (AID 1347376). Further: series mostly up to about 46 µM. In a few lines:
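Cytotoxicity toward competent E. coli is scored from cellular ATP content via BacTiter-Glo luminescence following overnight compound exposure at 37C, 5% CO2.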

Assay [16] can be described thus: qHTS for Inflammasome Signaling Inhibitors: IL-1-beta AlphaLISA screen against the NCATS CANVASS Library (AID 1347379).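 Further: human THP-1 cells primed with LPS then triggered with ATP; secreted IL-1B measured as AlphaLISA emission at 615 nm.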 Further: potency means the concentration at half of the fitted maximal effect. The method in brief: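 Human THP-1 cells were pretreated 1 hr at 37 °C with compounds (up to 57.5 uM final), then stimulated with LPS (250 ng/mL final) and ATP (1.25 mM final). Secreted IL-1B was read by AlphaLISA after 16 hr.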
Assay [17] can be described thus: Inflammasome Signaling qHTS Counterscreen: IL-1-beta AlphaLISA counterscreen against the NCATS CANVASS Library (AID 1347381).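 Further: cell-free check with purified IL-1β in medium and no THP-1 cells; series mostly up to about 57 µM.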 The method in brief:
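To flag interference with the AlphaLISA read-out, a known amount of purified IL-1-beta (4 pg) replaced cell supernatant. Detection used anti-IL-1-beta acceptor beads, biotinylated antibody and streptavidin donor beads at room temperature.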

The nature of assay [18]: UWB1.289 Cancer Cell Toxicity qHTS against the NCATS CANVASS Library (AID 1347347). Further: nearly all actives have a fitted effect of over 60% in size. Further: potency means the concentration at half of the fitted maximal effect. The method in brief: as §1
The nature of assay [19]: HEK293 12hr Apoptosis Induction qHTS against the NCATS CANVASS Library (AID 1347361). Further: potency means the concentration at half of the fitted maximal effect. In a few lines:
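HEK293 cells (500/well, DMEM + 10% FBS) were exposed to natural products across an 11-point series for 12 hours at 37 degrees C. Caspase-3/7 activity was then measured with DEVD luciferase luminescence after 15 min at room temperature.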

Assay [20] is described as follows: qHTS for Hypoxia signaling pathway (HIF-1) agonists against the NCATS CANVASS Library (AID 1347375). Further: potency means the concentration at half of the fitted maximal effect. In a few lines:
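Inducers of HIF-1 signaling were detected in ME-180 cells bearing an HRE-driven beta-lactamase reporter after 17 h compound exposure. Activity came from CCF4-AM FRET emission ratio (460/530 nm) in qHTS format.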

Records with an inconclusive call do not appear. Activity calls are given as the source filed them. The call rests on the fitted dose curve; in most records, active means well fitted curve in the direction sought with a large enough effect; inconclusive means small, poorly fitted or top-dose-only effect, or another doubt; inactive means no such curve, though single readings can be large; an effect the other way counts as inactive or inconclusive.

Luciferin 4-monooxygenase (Photinus pyralis), sequence (P08659 whole entry, looked up): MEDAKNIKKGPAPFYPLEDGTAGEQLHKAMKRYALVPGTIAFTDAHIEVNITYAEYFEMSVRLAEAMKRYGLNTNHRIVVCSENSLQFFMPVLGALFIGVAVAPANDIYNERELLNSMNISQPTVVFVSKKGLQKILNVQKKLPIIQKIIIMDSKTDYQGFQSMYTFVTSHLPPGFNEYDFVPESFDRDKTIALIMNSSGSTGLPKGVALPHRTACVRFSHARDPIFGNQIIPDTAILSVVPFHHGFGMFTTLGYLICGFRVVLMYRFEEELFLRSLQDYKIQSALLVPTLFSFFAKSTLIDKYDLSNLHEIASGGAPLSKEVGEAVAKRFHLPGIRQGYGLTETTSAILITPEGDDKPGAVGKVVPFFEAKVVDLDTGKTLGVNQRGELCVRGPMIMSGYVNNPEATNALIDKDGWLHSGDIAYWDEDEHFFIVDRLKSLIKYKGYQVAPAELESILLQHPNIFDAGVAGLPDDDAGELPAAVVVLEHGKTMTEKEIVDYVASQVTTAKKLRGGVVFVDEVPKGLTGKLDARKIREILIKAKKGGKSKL
Nuclear receptor subfamily 1 group I member 3 (Homo sapiens), sequence (Q14994 whole entry, looked up): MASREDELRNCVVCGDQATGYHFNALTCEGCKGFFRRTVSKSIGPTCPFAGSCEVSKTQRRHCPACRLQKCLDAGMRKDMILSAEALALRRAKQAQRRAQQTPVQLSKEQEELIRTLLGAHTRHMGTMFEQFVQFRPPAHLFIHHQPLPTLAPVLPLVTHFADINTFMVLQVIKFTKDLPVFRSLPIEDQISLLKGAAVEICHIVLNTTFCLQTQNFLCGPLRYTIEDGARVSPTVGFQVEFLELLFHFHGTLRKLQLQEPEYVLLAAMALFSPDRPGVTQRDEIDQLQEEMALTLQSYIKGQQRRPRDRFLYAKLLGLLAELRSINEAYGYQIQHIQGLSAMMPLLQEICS

On to `C=C1C(=O)O[C@H]2C[C@H](C)[C@@H]3CC(=O)C(C)=C3[C@H](O)[C@H]12`, for which the Potency entry in assay [1], in [6], in assay [7], in [8], in assay [9] and in [10] was “inactive” each time. Further, in assay [11], the Potency entry was “inactive”. Further, the Potency is 13.3 µM (active) in assay [2]; 13.3 µM (active) in assay [3]; 18.8 µM (active) in [4]; 13.2 µM (active) in [12]; 23.5 µM (active) in [13]; 10.9 µM (active) in assay [16]. Also, the compound was called inactive in [5], in [14], in [15] and in assay [17].
Consider `O=C(O)Cc1c[nH]c2ccccc12`, for which the Potency result in [1], in assay [2], in [18], in assay [4], in [6] and in assay [7] was “inactive” throughout. Further, the Potency result in [8], in assay [19], in assay [9], in assay [10], in assay [11] and in assay [12] was “inactive” throughout. For the same compound, the Potency result in assay [13], in assay [20] and in assay [16] was “inactive” throughout. The result in [5], in [14], in [15] and in [17] was inactive.
Regarding `C/C1=C/[C@@H](C)[C@H](O)C/C=C/CC/C=C/C(=O)O[C@@H]1[C@H](C)C(=O)/C=C/CC1CC(=O)NC(=O)C1`, the Potency was 44 µM (active) in [1]; 18.8 µM (active) in [2]; 13.3 µM (active) in assay [3]; 11.9 µM (active) in assay [4]; 16.6 µM (active) in [12]; 16.6 µM (active) in [13]. In addition, the Potency in assay [16] is 13.7 µM (active). In addition, the outcome in assay [5], in assay [14], in assay [15] and in assay [17] was inactive. Besides, the Potency entry in assay [6], in assay [7], in [8], in assay [9], in assay [10] and in assay [11] was “inactive” throughout. Also, in assay [20], the Potency result was “inactive”.
On to `C=C1C(=O)O[C@H]2[C@H]1CC/C(CO)=C\CC[C@@]1(C)O[C@@H]21`, for which the Potency result in assay [1], in assay [6], in assay [7], in assay [8], in assay [9] and in assay [10] was “inactive” in each case. Further, the Potency entry in assay [11] and in [20] was “inactive” each time. Besides, the Potency in assay [2] was 18.8 µM (active); in [3] it was 16.8 µM (active); in assay [18], 7.47 µM (active); in assay [4], 10.6 µM (active); in [19], 23.5 µM (active); in assay [12], 20.9 µM (active). Moreover, the Potency in [13] is 18.7 µM (active); in assay [16], 6.11 µM (active). Besides, the result in assay [5], in assay [14], in assay [15] and in assay [17] was inactive.
Consider `CC(C)=CCC/C(C)=C/Cc1c(O)c(CC=C(C)C)c(O)c2c(=O)c3cc(O)ccc3oc12`, for which the Potency is 9.84 µM (active) in assay [1]; 2.36 µM (active) in [2]; 8.38 µM (active) in assay [18]; 14.9 µM (active) in assay [4]; 13.2 µM (active) in assay [12]; 13.3 µM (active) in assay [20]. The compound was classed as inactive in [5], in assay [14], in assay [15] and in assay [17]. The Potency result in [6], in [7], in [8], in assay [19], in [9] and in assay [10] was “inactive” throughout. In addition, the Potency entry in [11] and in assay [13] was “inactive” throughout.

Source of the values: PubChem BioAssay (NCATS).
